Measured values from PubChem BioAssay AID1649 (The Scripps Research Institute Molecular Screening Center, 2009).
This is one part of the list. Unmarked numbers belong to inactive results. No stated cut-off is given here; in the data, active means activation above about 33%; inactive means the rest.

Assay: NPY-Y2 potentiators or agonists, counter-screen for NPY-Y1 potentiator project, cell-based, fluorescence (AID 1649)
Conditions: HEK293-CNG cells, membrane-potential fluorescence (FLIPR), 1536-well; at 3.6 µM; hits give high values

Row | SMILES | activation
1 | CSC1=NP(=S)(SC)N(C)c2nc3n(c21)CCC3 (configuration not stated) | 3.63%
2 | Cc1nn(Cc2ccccc2Cl)c(Cl)c1C(=O)OC(C(=O)NC(N)=O)C(C)C (configuration not stated) | 23.6%
